Test results: PubChem BioAssay (EPA / NIEHS)
“And” between values parts separate entries of the source, which are not always exact repeats. Equal values may be shown once. A structure can be active in one record and inactive in another. The source made the active and inactive calls. How the source made its calls: active means hit-call score of the fitted dose curve at least 0.9, where 1 is the maximum; inactive means score below 0.9.

Assay: CCTE_Shafer_MEA_dev_per_network_spike_spike_percent: CCTE's Neural Network Formation Assay for Percent of Spikes in a Network Spike, Shafer Lab (AID 2284054)
Procedure: CCTE_Shafer_MEA_dev assay is conducted using Axion Biosystems 48 well microelectrode array (MEA) plates and Maestro recording system. Each well of the MEA plate contains a grid of 16 microelectrodes embedded in the culture surface. Electrically active cells, such as neurons, can be cultured over the electrodes, and electrical activity in these cells can be recorded extracellularly. The spontaneous firing of neurons is captured from each electrode on a microsecond timescale providing both temporally and spatially precise data. […] The CCTE_Shafer_MEA_dev assay uses primary cultures of rat cortical neurons. Recordings are made on days post-plating 5, 7, 9 and 12. As these cultures mature over time, neural networks develop functional activity and form cohesive networks in which electrical activity can be highly coordinated. CCTE_Shafer_MEA_dev_per_network_spike_spike_percent is 1 of 19 assay components of the CCTE_Shafer_MEA_dev assay. It measures the percent of spikes (action potential firings) in a network spike (temporally-clustered group of spikes across multiple electrodes) as the number of spikes that occur within a 0.05 s time window at the peak of a network spike divided by the total number of spikes during a recording in a microelectrode array (MEA) using Axion Biosystems Maestro 768 channel amplifier with the AxIS adaptive spike detector. To collapse across multiple recordings made on days post-plating 5, 7, 9 and 12, the trapezoidal area-under-the-curve of the component is calculated.Data from the assay component CCTE_Shafer_MEA_dev_per_network_spike_spike_percent was analyzed into 1 assay endpoint. This assay endpoint, CCTE_Shafer_MEA_dev_per_network_spike_spike_percent, was analyzed in the negative analysis fitting direction relative to DMSO as the negative control and baseline of activity. Using a type of functional reporter, gain or loss-of-signal activity can be used to understand electrical activity.
On the day prior to culture, each well was coated thoroughly with 150 uL of 0.05% polyethyleneimine (PEI, Sigma Cat P3143) in 50 mM HEPES (Sigma Cat H7523) at a pH of 8. The plate was incubated at 37C for one hour. PEI was rinsed out with 500 uL of sterile water three times. Plates were stored at 4C until the day of culture. This culture was plated at a seeding density of 1.5 x 10^5 cells/well on a 48-well MEA plate, prepared as described above. Cells were administered via a 25 uL media/laminin ([…]; Sigma Cat L2020-1MG) drop directly onto the microelectrode array, as adding the cells with the laminin results in better attachment than pre-coating with laminin. After 2 hours, an additional 475 uL of cortical media was added and the cells returned to the incubator. Exposure starts at day 0 of plating and is continued over twelve days of network development until the experiment is terminated. Cells are fed with fresh medium on DIV 5 and 9, following the recordings on those days. The entire volume of media in the well is exchanged and any vehicle or compound treatment is renewed. Complete details are found in OP-NHEERL/ISTD/SBB/TJS/2015-03-r0 (available on request, email shafer.tim@epa.gov). Measurement of the electrical activity is non-invasive, and recordings can be made from the same plate over multiple different days of the culture. In cortical neurons, this allows for the measurement of extracellular action potentials over the period during which networks form in the MEA plate.

Structure (SMILES)	AC50	outcome
COP(=S)(OC)SCN1C(=O)c2ccccc2C1=O	20.2 µM (active)	inactive
CN(C)[C@@H]1C(=O)C(C(N)=O)=C(O)[C@@]2(O)C(=O)C3=C(O)c4c(O)cccc4[C@@](C)(O)[C@H]3C[C@@H]12		inactive
COC(=O)Nc1nc2ccccc2[nH]1	5.94 µM (active)	
CC(C)(C)C(O)(CCc1ccc(Cl)cc1)Cn1cncn1 (stereo unspecified)		inactive
CC(C)COC(=O)c1ccccc1C(=O)OCC(C)C	23.1 µM (active)	
CCNS(=O)(=O)C(F)(F)C(F)(F)C(F)(F)C(F)(F)C(F)(F)C(F)(F)C(F)(F)C(F)(F)F	6.71 µM (active) and 4.93 µM (active)	
O=P(OCCCl)(OCCCl)OCCCl		inactive
[O-][Cl+]O		inactive
Nc1cc(Cl)cc(C(=O)O)c1Cl		inactive
[Cl-].[Cl-].[Hg+2]	0.423 µM (active)	
CCCCOC(=O)c1ccccc1C(=O)OCc1ccccc1		inactive
C1=Cc2cccc3cccc1c23		inactive
ClC1=C(Cl)C2(Cl)C3C(Cl)C=CC3C1(Cl)C2(Cl)Cl (stereo unspecified)	1.4 µM (active)	
CNC(=O)Oc1cccc2c1OC(C)(C)C2		inactive
OCCOCCO		inactive
CCC[CH2][Sn]([Cl])([CH2]CCC)[CH2]CCC	0.0777 µM (active)	
Clc1ccc(C(c2ccc(Cl)cc2)C(Cl)(Cl)Cl)cc1	3.02 µM (active) and 4.15 µM (active)	
ClC1=C(Cl)[C@]2(Cl)[C@H]3[C@H]([C@@H]4C=C[C@H]3C4)[C@@]1(Cl)C2(Cl)Cl	7.67 µM (active)	
Clc1ccc(C(c2ccc(Cl)cc2)C(Cl)Cl)cc1	3.97 µM (active)	
CC(C)(O)c1cnn2c(-c3ccc(F)c(-c4c(F)cccc4C#N)c3)cnc2n1	10 µM (active)	
